This test has as its target Hexose transporter 1 (Plasmodium falciparum) (UniProt O97467). Briefly: ST_JUDE_LEISH: Cytotoxicity at 2uM final concentration against transgenic Leishmania Mexicana promastigotes LmPfHT that are glucose transport deficient and complemented with the Plasmodium falciparum hexose transporter. Activity is measured by DNA content using SYBR green in vitro. In kind it is functional.
As for `CC(C)C[C@H]1c2[nH]c3ccc(Cl)cc3c2CCN1C(=O)CCc1ccccc1`, the inhibition was 2.53%.

For `Cc1ccccc1C1CCN(C2CCC(NC(=O)c3cc4cc(C(C)C)ccc4[nH]3)CC2)CC1` (stereo not given), the inhibition is 2.91%.

In the case of `NCC(=O)Nc1cccc(Nc2nccc(-c3c(-c4cccc(NC(=O)c5ccccc5)c4)nn4ccccc34)n2)c1`, the inhibition turned out to be 7.49%.

Consider `CC(C)(C)OC(=O)N1CCN(c2ccccc2NC(=O)c2cccc(C(F)(F)F)c2Oc2ccc(F)cc2)CC1`, for which the inhibition amounted to 0.7%.

With `CC1CN(Cc2ccc(-c3ccc(-c4nc5cc(F)ccc5[nH]4)s3)cc2)CC(C)O1` (stereo not given), the inhibition is 4.68%.

In the case of `CN1CCCN(Cc2ccc(-c3ccc(NC(=O)c4cccc(C#N)c4)cc3)cc2)CC1`, the inhibition worked out at 0.34%.

Consider `COc1ccc(NC(=O)[C@H](CC(C)C)Nc2cc(C)nc(NCCc3ccccc3)n2)cc1`, for which the inhibition came to 3.69%.

With `O=C(Nc1cccc(-c2ccc(-c3nc4cc(C(F)(F)F)ccc4[nH]3)cc2)c1)c1ccncc1`, the inhibition came out at 0.73%.

On to `CS(=O)(=O)c1ccc(CNCc2cccc(-c3ccc(-c4nc5cc(C(F)(F)F)ccc5[nH]4)cc3)c2)cc1`, for which the inhibition is 5.08%.

For `C=C(C)COc1ccc(-c2n[nH]c(C(F)(F)F)c2-c2ccccc2OC)c(O)c1`, the inhibition was 6.88%.

For the molecule `CN(C)CCN(Cc1ccc(-c2ccc(CNCCc3ccccc3)cc2)nc1)C(=O)CCC1CCCC1`, the inhibition was determined as 6.87%.

In the case of `COc1cc2nc(N(C)C)nc(Nc3ccc(OCc4ccccc4)cc3)c2cc1OC`, the inhibition stood at 1.34%.

For `COc1cc(Cc2cnc(N)nc2N)cc(OCCCCC#N)c1OC`, the inhibition came to 1.74%.

Turning to `Fc1ccc2[nH]c(-c3ccc(-c4ccc(CNCCc5ccncc5)cc4)cc3)nc2c1`, the inhibition turned out to be 2.46%.

Turning to `O=C(Cc1ccc(NC(=O)c2ccc(O)c(-c3ccc(Cl)c(Cl)c3)c2)cc1)NCCc1ccc(Cl)c(Cl)c1`, the inhibition was 2.38%.

`Cc1ccc2c(-c3ccc([N+](=O)[O-])o3)cc(C)nc2c1`: the inhibition was determined as 46.4%.

Turning to `CCCCN(C(=O)c1ccccc1C)c1nnc(-c2ccccc2C)s1`, the inhibition amounted to 1.53%.

For the molecule `COc1ccc(-c2cccc(NC(=O)c3cccc(Cl)c3)c2)cc1CN1CCCC1`, the inhibition turned out to be 5.81%.

As to `Cc1cccc2nc(-c3ccc(-c4ccc(NC(=O)CN5CCN(C)CC5)cc4)cc3)[nH]c12`, the inhibition came to 1.8%.

Consider `CCOC(=O)c1cc(C(=O)NCCCCN2CCC(c3ccc4c(c3OC)CCCC4)CC2)ccc1-c1ccc(C(F)(F)F)cc1`, for which the inhibition is 4.37%.

As for `CN(c1ccccc1)S(=O)(=O)c1cccc(NC(=O)c2ccc(-n3ccnc3)c([N+](=O)[O-])c2)c1`, the inhibition came out at 3.61%.

Take `Cc1ccnc(NC(c2cccc(Cl)c2Cl)c2ccc3cccnc3c2O)c1` (stereo not given): the inhibition is 5.15%.

Take `COc1ccccc1CNc1ccnc(NCCc2cccc(C(F)(F)F)c2)n1`: the inhibition turned out to be 8.92%.

With `Cc1ccc2c(c1)c(-c1ccccc1)c(-c1ccccc1)n2CC(O)CN1CCN(CC=Cc2ccccc2)CC1` (stereo not given), the inhibition came to 1.97%.

With `OC(CNCc1ccccc1OCc1ccccc1)c1cc(C(F)(F)F)cc(C(F)(F)F)c1` (stereo not given), the inhibition worked out at 10.9%.

Turning to `COc1ccc(CN(C)CCCOc2ccc(NC(=O)C=Cc3ccc(C(C)(C)C)cc3)cc2)cc1OC`, the inhibition amounted to 9.61%.

Regarding `CCc1c[nH]c2c(N3CCCC3=O)cc(C(=O)N[C@@H](Cc3ccccc3)[C@H](O)CNC3CCCCC3)cc12`, the inhibition was found to be 6.05%.

For `O=C(Nc1ccc(-c2csc(-c3nc4ccccc4[nH]3)c2)cc1)Nc1ccsc1`, the inhibition amounted to 0.76%.

Regarding `CNC(=O)c1cnc(Nc2ccc(N3CCN(C)CC3)c(C)c2)nc1NC`, the inhibition was -3.69%.

Regarding `CC(=O)Nc1ccc(C(=O)NC2CCN(c3ccnc4cc(Cl)ccc34)C2)cc1` (stereo not given), the inhibition was 0.28%.

For the molecule `CCCCCCCNC(=O)NCC1CCCN(CCCCCNC(=O)/C=C/c2ccc(Cl)c(Cl)c2)C1` (stereo not given), the inhibition was found to be 4.27%.

As for `N#Cc1cccc(-c2nc(NCc3cccc(C(F)(F)F)c3)nn2-c2cccc(C(F)(F)F)c2)c1`, the inhibition is -0.35%.

As for `CC(=O)Nc1ccc(C(=O)Nc2cccc(-c3csc(-c4nc5ccccc5[nH]4)c3)c2)cn1`, the inhibition was determined as 1.56%.

Take `CCCCN(C(=O)c1ccccc1Cl)c1nnc(-c2ccccc2C)s1`: the inhibition was 0.39%.

For `Cc1ccc(NC(=O)c2cccc(CN3CCCN(Cc4cccc(O)c4)CC3)c2)cc1F`, the inhibition was determined as 8.09%.

Regarding `COC(=O)Nc1ccc(-c2ccc(C(=O)NC3CCN(C[C@H](O)c4ccnc5ccc(OC)cc45)CC3)cc2)c(C)c1`, the inhibition is 0.01%.

With `COc1ccc(CCNCCCCCNCCCc2ccc(Cl)cc2)cc1OC`, the inhibition is -1.18%.

On to `CCOc1cc(C(=O)Nc2ccccc2N2CCN(S(C)(=O)=O)CC2)cc(OCC)c1OCC`, for which the inhibition amounted to 3.96%.

For `COc1cc2nc(NCCCO)nc(Nc3ccc(Oc4ccccc4)cc3)c2cc1OC`, the inhibition came to 6.09%.

With `N=C(Nc1cccc(Cc2ccccc2)n1)Nc1ncccn1`, the inhibition was 1.79%.

For the origin of these results see ChEMBL document CHEMBL3433997, “St. Jude Leishmania screening dataset” (2016).
